Results from the supplement of paper PMC10849652.
Of roughly 8,800 targets only a part is listed; those with a hit were picked by preference. About 0.5% of all pairs of compound and target were hits.

Key:
Assay in all cases: log2 fold change, soluble protein after heating vs DMSO (PISA); higher = thermal stabilisation; K562 lysate, 10 uM; active = over 0.2 and 3.5 SD of the protein, either way, in both replicates (recomputed)
erlotinib = compound: C#Cc1cccc(Nc2ncnc3cc(OCCOC)c(OCCOC)cc23)c1 [erlotinib]
Summary of the method: (§1)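 Soluble protein was defined as the supernatant remaining after 21,000xg for 90 min, following pooling of heated aliquots and adjustment to 0.5% NP-40 at 4°C. Before that, crude K562 extract at 1 mg/mL protein in PBS pH 7.4 with 1 mM MgCl2 was treated with 10 μM compound for 30 min and heated for 3 min across 48°C-58°C. Quantification used TMTpro 16plex LC-MS/MS with channel sums equalised, and values are log-two fold changes in thermal stability relative to solvent controls from duplicates.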

[1] = compound: C/C(=N\NC(=O)C1=CC(=CC=C1)S(=O)(=O)N2CCOCC2)/C3=C(C=CC(=C3)Cl)O
Summary of the method: as §1

[2] = compound: C1=CC(=CC=C1C2=NC3=C(N2)C=C(C=C3)C(=O)N)OC4=CC=C(C=C4)Cl
Summary of the method: as §1

[3] = compound: C1=CC2=C(C=CC(=C2)/C=C\3/C(=O)NC(=NCC4=CC=CS4)S3)N=C1
Summary of the method: as §1

[4] = compound: C1=CC2=NC=CN=C2C=C1/C=C/3\C(=O)NC(=O)S3
Summary of the method: as §1

[5] = compound: C1=CC=C(C=C1)C2=NC(=C(N2)C3=CC=NC=C3)C4=CC(=C(C=C4)Cl)O
Summary of the method: as §1

[6] = compound: C1=CC=C2C(=C1)C3=NNC4=CC=CC(=C43)C2=O
Summary of the method: as §1

[7] = compound: C1CCN(C1)C(=O)NC2=CC=CC(=C2)NC3=NC=C(C(=N3)NCCC4=CN=CN4)Br
Summary of the method: as §1

[8] = compound: C1CN(CCC1(CC2=CC=C(C=C2)Cl)N)C3=NC=NC4=C3C=CN4
Summary of the method: as §1

IRAK-1-4 Inhibitor I = compound: C1COCCN1CCN2C3=CC=CC=C3N=C2NC(=O)C4=CC(=CC=C4)[N+](=O)[O-] [IRAK-1-4 Inhibitor I]
Summary of the method: as §1

Measured: log2 fold change

AKR1C2 (UniProt P52895)
Sequence of UniProt P52895 (P52895 whole entry, looked up): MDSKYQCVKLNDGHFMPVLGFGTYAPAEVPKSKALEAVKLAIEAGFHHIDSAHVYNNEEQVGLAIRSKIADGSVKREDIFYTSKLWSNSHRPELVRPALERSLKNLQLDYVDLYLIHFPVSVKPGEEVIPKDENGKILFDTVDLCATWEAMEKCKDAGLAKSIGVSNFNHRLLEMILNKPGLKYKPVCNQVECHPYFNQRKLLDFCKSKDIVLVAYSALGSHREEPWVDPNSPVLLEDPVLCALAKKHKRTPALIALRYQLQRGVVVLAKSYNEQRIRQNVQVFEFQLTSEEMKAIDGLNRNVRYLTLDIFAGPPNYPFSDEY
inactive: erlotinib 0.03 | [1] -0.167 | [2] 0.005 | [3] 0.015 | [4] 0.006 | [5] 0.013 | [6] -0.046 | [7] -0.033 | [8] 0.006 | IRAK-1-4 Inhibitor I -0.024

ALDH1L2 (UniProt Q3SY69)
Sequence of UniProt Q3SY69 (Q3SY69 whole entry, looked up): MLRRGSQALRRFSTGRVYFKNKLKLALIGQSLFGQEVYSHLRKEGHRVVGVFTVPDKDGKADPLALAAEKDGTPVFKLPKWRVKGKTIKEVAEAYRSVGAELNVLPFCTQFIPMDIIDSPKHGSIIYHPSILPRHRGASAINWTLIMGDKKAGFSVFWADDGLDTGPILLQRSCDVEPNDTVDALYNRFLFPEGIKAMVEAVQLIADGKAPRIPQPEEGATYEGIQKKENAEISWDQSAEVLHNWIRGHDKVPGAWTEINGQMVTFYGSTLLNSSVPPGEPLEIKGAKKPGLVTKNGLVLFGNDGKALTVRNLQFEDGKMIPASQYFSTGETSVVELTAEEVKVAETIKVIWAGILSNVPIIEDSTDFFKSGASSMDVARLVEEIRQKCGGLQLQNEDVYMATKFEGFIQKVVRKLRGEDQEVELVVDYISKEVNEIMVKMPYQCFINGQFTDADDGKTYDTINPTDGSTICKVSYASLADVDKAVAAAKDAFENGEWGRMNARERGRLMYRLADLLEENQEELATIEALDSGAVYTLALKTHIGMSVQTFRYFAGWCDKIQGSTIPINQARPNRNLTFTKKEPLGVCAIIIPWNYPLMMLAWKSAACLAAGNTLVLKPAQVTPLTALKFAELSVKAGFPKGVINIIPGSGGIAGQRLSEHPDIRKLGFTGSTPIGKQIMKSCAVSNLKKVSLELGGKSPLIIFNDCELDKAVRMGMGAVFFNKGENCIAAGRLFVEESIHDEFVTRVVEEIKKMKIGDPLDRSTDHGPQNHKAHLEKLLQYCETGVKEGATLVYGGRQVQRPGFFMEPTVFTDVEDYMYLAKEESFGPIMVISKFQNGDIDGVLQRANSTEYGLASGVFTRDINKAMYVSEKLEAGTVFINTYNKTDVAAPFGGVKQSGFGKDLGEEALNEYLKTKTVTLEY
inactive: erlotinib 0.005 | [1] 0.025 | [2] 0.011 | [3] 0.037 | [4] -0.02 | [5] -0.004 | [6] -0.064 | [7] -0.018 | [8] 0.024 | IRAK-1-4 Inhibitor I -0.011

ACYP1 (UniProt P07311)
inactive: erlotinib -0.032 | [1] 0.028 | [2] -0.007 | [3] -0.02 | [4] -0.008 | [5] -0.017 | [6] -0.01 | [7] 0.024 | [8] -0.004 | IRAK-1-4 Inhibitor I 0.013

AGGF1 (UniProt Q8N302)
Sequence of UniProt Q8N302 (Q8N302 whole entry, looked up): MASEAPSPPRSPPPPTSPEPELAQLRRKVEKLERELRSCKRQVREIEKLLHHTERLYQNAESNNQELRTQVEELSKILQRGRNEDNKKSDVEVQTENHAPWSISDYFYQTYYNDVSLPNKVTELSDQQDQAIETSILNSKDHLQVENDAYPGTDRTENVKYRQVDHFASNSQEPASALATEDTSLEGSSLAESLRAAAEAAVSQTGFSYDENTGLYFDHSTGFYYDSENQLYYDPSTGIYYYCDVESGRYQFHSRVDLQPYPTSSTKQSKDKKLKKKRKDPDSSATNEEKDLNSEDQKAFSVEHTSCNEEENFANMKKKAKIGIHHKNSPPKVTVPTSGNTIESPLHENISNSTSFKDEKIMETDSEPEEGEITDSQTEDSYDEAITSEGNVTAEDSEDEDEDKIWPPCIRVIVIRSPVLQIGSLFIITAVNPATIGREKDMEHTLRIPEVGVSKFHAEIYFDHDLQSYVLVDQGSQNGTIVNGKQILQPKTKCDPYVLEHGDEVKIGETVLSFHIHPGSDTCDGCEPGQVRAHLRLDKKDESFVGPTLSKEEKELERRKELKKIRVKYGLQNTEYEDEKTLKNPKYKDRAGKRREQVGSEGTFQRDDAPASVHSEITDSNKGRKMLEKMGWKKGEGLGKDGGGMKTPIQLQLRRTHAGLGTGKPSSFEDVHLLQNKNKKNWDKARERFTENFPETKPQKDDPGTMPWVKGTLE
inactive: erlotinib -0.015 | [1] -0.056 | [2] 0.054 | [3] -0.19 | [4] -0.077 | [5] 0.018 | [6] 0.057 | [7] -0.038 | [8] -0.022 | IRAK-1-4 Inhibitor I 0.023

ABCF3 (UniProt Q9NUQ8)
inactive: erlotinib 0.005 | [1] 0.013 | [2] -0.049 | [3] 0.011 | [4] 0.009 | [5] -0.011 | [6] -0.065 | [7] 0.022 | [8] -0.033 | IRAK-1-4 Inhibitor I -0.037

ARMC6 (UniProt Q6NXE6)
inactive: erlotinib 0.012 | [1] -0.026 | [2] -0.093 | [3] 0.022 | [4] 0.04 | [5] 0.006 | [6] -0.027 | [7] 0.021 | [8] -0.031 | IRAK-1-4 Inhibitor I -0.005

ALDH6A1 (UniProt Q02252)
inactive: erlotinib -0.03 | [1] 0.064 | [2] -0.04 | [3] -0.068 | [4] -0.179 | [5] 0.043 | [6] -0.031 | [7] -0.022 | [8] 0.015 | IRAK-1-4 Inhibitor I 0.024

ANP32A (UniProt P39687)
Sequence of UniProt P39687 (P39687 whole entry, looked up): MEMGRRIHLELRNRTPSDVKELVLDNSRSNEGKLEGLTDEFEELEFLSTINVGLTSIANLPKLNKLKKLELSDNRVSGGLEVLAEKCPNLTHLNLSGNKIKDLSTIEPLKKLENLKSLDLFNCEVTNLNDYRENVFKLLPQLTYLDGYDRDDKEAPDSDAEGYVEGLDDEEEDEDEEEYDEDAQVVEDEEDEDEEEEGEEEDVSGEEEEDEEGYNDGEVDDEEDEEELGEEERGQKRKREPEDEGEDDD
inactive: erlotinib -0.147 | [1] 0.075 | [2] -0.199 | [3] -0.012 | [4] 0.012 | [5] 0.006 | [6] 0.018 | [7] 0.026 | [8] -0.008 | IRAK-1-4 Inhibitor I 0.013

ABCA3 (UniProt Q99758)
Sequence of UniProt Q99758 (Q99758 whole entry, looked up): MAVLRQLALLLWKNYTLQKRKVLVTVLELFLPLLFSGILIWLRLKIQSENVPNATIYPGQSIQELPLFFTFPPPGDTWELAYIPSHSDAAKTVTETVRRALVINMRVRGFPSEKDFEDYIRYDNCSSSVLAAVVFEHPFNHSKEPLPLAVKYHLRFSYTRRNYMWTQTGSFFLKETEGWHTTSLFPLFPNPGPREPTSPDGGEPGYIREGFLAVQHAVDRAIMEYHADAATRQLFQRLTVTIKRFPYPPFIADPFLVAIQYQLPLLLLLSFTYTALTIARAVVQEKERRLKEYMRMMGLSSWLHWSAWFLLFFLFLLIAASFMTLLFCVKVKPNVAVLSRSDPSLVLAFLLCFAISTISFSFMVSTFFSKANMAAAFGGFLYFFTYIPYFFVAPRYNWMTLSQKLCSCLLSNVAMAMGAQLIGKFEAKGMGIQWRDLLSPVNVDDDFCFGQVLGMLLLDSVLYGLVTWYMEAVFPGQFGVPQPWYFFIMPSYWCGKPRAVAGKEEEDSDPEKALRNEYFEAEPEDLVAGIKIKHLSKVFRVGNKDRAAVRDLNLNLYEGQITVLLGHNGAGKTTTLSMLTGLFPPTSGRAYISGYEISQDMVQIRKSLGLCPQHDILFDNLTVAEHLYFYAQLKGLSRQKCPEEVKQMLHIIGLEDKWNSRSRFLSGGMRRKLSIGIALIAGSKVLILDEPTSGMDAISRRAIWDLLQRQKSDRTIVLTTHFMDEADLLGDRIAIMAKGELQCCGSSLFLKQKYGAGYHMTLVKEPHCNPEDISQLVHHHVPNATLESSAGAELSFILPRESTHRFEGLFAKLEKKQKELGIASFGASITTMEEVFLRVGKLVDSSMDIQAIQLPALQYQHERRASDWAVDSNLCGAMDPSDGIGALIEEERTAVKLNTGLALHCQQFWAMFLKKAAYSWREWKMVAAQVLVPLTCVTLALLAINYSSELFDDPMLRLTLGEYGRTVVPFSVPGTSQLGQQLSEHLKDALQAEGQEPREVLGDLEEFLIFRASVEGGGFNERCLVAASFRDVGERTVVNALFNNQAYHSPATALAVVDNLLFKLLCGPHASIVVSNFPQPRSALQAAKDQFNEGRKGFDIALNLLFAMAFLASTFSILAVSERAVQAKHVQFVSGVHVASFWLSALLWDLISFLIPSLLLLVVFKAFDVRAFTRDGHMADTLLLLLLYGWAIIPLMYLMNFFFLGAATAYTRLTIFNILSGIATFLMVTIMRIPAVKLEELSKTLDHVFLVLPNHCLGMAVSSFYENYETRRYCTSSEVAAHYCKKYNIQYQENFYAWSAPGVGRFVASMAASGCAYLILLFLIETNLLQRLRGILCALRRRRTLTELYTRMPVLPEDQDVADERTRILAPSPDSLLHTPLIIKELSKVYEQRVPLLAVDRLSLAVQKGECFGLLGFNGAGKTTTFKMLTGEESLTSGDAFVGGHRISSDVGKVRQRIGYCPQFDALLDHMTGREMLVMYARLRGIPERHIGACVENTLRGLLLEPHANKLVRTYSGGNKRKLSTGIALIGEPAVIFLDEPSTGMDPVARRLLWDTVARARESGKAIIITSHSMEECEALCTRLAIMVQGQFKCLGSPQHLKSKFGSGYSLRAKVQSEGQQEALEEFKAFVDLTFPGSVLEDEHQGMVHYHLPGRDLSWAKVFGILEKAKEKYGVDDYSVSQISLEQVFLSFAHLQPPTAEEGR
inactive: erlotinib -0.022 | [1] -0.028 | [2] -0.033 | [3] 0.036 | [4] -0.096 | [5] 0.037 | [6] 0.211 | [7] -0.118 | [8] 0 | IRAK-1-4 Inhibitor I 0.114

AKT2 (UniProt P31751)
inactive: erlotinib -0.011 | [1] 0.082 | [2] -0.013 | [3] -0.005 | [4] -0.022 | [5] -0.025 | [6] 0.009 | [7] -0.014 | [8] -0.017 | IRAK-1-4 Inhibitor I -0.045

ABCF2 isoform 2 (UniProt Q9UG63)
inactive: erlotinib 0.046 | [1] -0.029 | [2] -0.049 | [3] -0.025 | [4] 0.01 | [5] 0.018 | [6] -0.042 | [7] 0.049 | [8] 0.016 | IRAK-1-4 Inhibitor I -0.047

AKR1B1 (UniProt P15121)
inactive: erlotinib -0.044 | [1] -0.001 | [2] -0.006 | [3] 0.012 | [4] -0.009 | [5] -0.047 | [6] -0.044 | [7] -0.043 | [8] -0.003 | IRAK-1-4 Inhibitor I -0.021

ARFGAP1 (UniProt Q8N6T3)
Sequence of UniProt Q8N6T3 (Q8N6T3 whole entry, looked up): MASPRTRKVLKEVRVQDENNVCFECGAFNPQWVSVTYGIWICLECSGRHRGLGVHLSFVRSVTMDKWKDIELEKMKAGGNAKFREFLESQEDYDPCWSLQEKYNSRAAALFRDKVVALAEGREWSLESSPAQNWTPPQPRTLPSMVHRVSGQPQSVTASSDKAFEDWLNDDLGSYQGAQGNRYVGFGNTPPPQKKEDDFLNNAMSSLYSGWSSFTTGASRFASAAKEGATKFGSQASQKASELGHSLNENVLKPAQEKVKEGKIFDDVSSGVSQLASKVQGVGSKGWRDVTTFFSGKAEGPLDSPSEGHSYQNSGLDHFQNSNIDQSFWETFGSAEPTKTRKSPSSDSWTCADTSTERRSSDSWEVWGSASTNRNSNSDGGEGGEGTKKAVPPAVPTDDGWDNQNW
inactive: erlotinib -0.028 | [1] -0.209 | [2] -0.025 | [3] 0.005 | [4] 0.029 | [5] -0.039 | [6] -0.025 | [7] -0.018 | [8] 0.002 | IRAK-1-4 Inhibitor I 0.038

ASPH (UniProt Q12797)
Sequence of UniProt Q12797 (Q12797 whole entry, looked up): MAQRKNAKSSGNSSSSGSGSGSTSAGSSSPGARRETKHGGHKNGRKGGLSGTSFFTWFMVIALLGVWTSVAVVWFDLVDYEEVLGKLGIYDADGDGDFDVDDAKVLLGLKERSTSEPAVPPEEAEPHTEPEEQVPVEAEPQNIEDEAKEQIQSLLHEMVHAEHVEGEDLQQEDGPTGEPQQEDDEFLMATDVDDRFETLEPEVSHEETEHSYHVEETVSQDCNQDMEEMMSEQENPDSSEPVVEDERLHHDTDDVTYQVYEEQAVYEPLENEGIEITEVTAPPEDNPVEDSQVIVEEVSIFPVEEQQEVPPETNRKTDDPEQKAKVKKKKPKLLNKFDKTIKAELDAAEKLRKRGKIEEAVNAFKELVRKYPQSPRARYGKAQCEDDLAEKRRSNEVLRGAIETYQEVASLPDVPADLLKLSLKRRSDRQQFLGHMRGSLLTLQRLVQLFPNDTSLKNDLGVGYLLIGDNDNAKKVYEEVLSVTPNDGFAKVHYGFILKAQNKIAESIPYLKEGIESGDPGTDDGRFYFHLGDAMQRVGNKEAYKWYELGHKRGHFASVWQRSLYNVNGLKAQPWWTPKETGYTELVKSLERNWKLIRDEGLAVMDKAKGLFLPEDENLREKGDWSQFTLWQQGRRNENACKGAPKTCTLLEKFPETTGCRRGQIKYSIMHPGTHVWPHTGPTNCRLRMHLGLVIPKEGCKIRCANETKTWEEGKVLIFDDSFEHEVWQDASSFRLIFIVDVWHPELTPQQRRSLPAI
inactive: erlotinib 0.003 | [1] -0.028 | [2] -0.013 | [3] 0.075 | [4] -0.011 | [5] 0.006 | [6] -0.022 | [7] -0.011 | [8] 0.01 | IRAK-1-4 Inhibitor I -0.016

AMPD3 isoform 4 (UniProt Q01432)
inactive: erlotinib 0 | [1] 0.048 | [2] 0.031 | [3] 0.007 | [4] -0.072 | [5] -0.004 | [6] 0.027 | [7] -0.002 | [8] -0.002 | IRAK-1-4 Inhibitor I 0.015
